Pf growth 96h: inhibits malaria parasite growth, 96 h | Potency, µM (series often up to 28.7 µM), for inactives: at the highest dose activity change, negative = inhibition, actives largely listed as inhibitors | P. falciparum luciferase reporter growth, 96 h | AID 504834 | hit rate 6.9% among 320,000; note: potency is the fitted concentration of half-maximal effect
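Delayed-death screen, second-generation endpoint: infected erythrocytes, 2% hematocrit, 0.05% parasitemia final; 96 hours at 37 C, 5% CO2; luciferase detection reagent; luminescence decrease equals reduced growth.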
Giardia FBPA inh: Giardia lamblia aldolase inhibition; A8B2U2; purified Giardia FBPA; Potency, µM (top dose mostly 59.6 µM), for inactives: at the top dose activity, negative = inhibition, usual class: inhibitors; hit rate 0.71% among 290,000; note: potency is the fitted concentration of half-maximal effect; nearly all actives have a fitted effect of over 55% in size
Target sequence (A8B2U2 whole entry, looked up): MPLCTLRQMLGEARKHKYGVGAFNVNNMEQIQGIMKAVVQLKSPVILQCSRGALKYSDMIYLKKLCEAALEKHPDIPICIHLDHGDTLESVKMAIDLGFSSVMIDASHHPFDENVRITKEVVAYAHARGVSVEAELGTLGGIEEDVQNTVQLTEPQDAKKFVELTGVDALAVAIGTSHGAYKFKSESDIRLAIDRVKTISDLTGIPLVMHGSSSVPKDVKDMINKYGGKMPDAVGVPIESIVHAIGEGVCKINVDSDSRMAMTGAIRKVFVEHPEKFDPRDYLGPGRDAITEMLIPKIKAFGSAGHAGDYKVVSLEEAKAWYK
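40 nM FBPA preincubated 10 min at RT with compound (up to 57.5 uM final), then substrate plus GAPDH/TPI/NAD/arsenate coupling and diaphorase/resazurin added. Fluorescence read after 20 min at RT, 525/598 nm.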
HCMV antiviral: blocks human cytomegalovirus replication; hit rate 4.5% among 410,000; HFF cells, HCMV-luciferase reporter, 72 h; active compounds read low; activity change, negative = inhibition, % at 57.5 µM; in the data active = activity change below about -60%; inconclusive = no clear call, values can overlap the other calls; inactive = above about -39%
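HFF cells seeded 16 h at 37C, treated with compounds, infected with luciferase-reporter HCMV at MOI 1 PFU/cell; luciferase read at 72 h post infection, normalized to buffer-only and Salinomycin controls.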
Sm TGR inh: S. mansoni TGR enzyme inhibition | purified TGR, DTNB reduction, TNB absorbance 405 nm | Potency, µM (doses to about 114 µM), for inactives: top-dose activity change, negative = inhibition, most hits filed as inhibitors | hit rate 3% among 360,000; note: potency is the fitted concentration of half-maximal effect; nearly all actives have a fitted effect of over 60% in size
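Kinetic colorimetric format: TGR-catalysed, NADPH-driven DTNB reduction monitored via TNB absorbance. Enzyme dispensed at 20 nM; compound exposure 15 min at room temperature before reaction start.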
Pf growth 48h: inhibits P. falciparum growth in the first generation, 48 h. P. falciparum luciferase growth in erythrocytes, 48 h. Potency, µM (series often up to 28.7 µM), inactives show at the top dose activity change, negative = inhibition, usual class: inhibitors. hit rate 5.9% among 310,000. AID 504832; note: potency is the fitted concentration of half-maximal effect
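Firefly luciferase activity from engineered P. falciparum reports growth; inhibitors lower the luminescent signal. Cultures contained 2% hematocrit erythrocytes at 0.1% final parasitemia.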
* hit, by the source's call; u = inconclusive; x = no result shown; [ ] = dose if it differs, or a comment. The list is not random: actives were taken first. Their share in the collection is about 14%. Unless noted, calls come from the whole dose curve; as a rule, active = well fitted curve in the direction sought with a large enough effect; inconclusive = small, poorly fitted or top-dose-only effect, or another doubt; inactive = no such curve, though single readings can be large; an effect the other way counts as inactive or inconclusive. % is set by controls: 0 for no effect and ±100 for the full control effect.

SMILES	Pf growth 96h	Giardia FBPA inh	HCMV antiviral	Sm TGR inh	Pf growth 48h
CC(C)(C)N1C(=O)[C@H]2[C@@H](c3ccc(Br)cc3)N3C(=O)N(c4cccc(F)c4)C(=O)[C@@]3(C)[C@H]2C1=O	-0.1%	x	-7.6	8.4%	u
CN(C)CCCNC(=O)c1cc(Br)ccc1Cl	9.28µM*	4.7%	8.4	0.0%	x
CCC(=O)Nc1cccc(C2=NOC3(C2)C[C@@H](C(N)=O)N(C(=O)c2ccccc2C(=O)c2ccccc2)C3)c1 (some centres undefined)	u	-11.3%	-12.4	-6.6%	u
COc1cc(-n2c(N)c(C(=O)NCc3ccco3)c3nc4ccccc4nc32)cc(OC)c1OC	13.1µM*	-28.9%	-39.2	25.1µM*	11.7µM*
COc1ccc(-c2cc(NC=O)c3ncc(-c4ccc(OC)c(OC)c4)n3c2)c(OC)c1	x	x	-74.3*	x	x
Cc1ccc(C)c(NC(=O)c2nc(S(C)(=O)=O)ncc2N(Cc2ccc(C(C)(C)C)cc2)Cc2ccco2)c1	x	x	13.5	u	x
O=C1N=C(N2CCOCC2)S/C1=C/c1ccc(-c2ccc(F)cc2)o1	u	-3.6%	-4.1	-27.2%	u
O=C(CSc1ncc2c(n1)-c1ccc(Cl)cc1N(Cc1ccccc1)S2(=O)=O)Nc1ccc(F)c(F)c1	x	x	7.1	1.1%	x
O=[N+]([O-])c1ccc(-c2cnc(NO)nc2)cc1	u	-0.7%	-34.6	-6.4%	11.7µM*
CCOC(=O)C1=C(Cc2ccc(F)cc2)C(=O)c2ccccc2C1=O	8.28µM*	1.77µM*	18.3	u	x
O=C(CC1SC(=Nc2ccccc2)N(CCc2ccccn2)C1=O)Nc1ccc(F)cc1 (centres undefined)	4.65µM*	-4.2%	u	-3.5%	u
Cc1cc(NC(=O)c2cccs2)n(-c2nc3ccccc3[nH]2)n1	-22.9%	-25.2%	u	x	u
O=C(NCCc1ccccc1)c1ccc(CS(=O)(=O)Cc2ccccc2Cl)o1	x	x	-15.8	50.1µM*	x
O=C(CF)NC(NC(=S)Nc1ccccc1O)C(Cl)(Cl)Cl (centres undefined)	-21.6%	-0.2%	-65.5*	-13.1%	u
Nc1ccc(S(=O)(=O)NCc2ccccc2)cc1	-4.5%	x	23.5	x	-3.2%
CCn1cc([N+](=O)[O-])c(C(=O)N2N=C(c3ccccc3)CC2c2ccc([N+](=O)[O-])cc2)n1 (centres undefined)	u	-7.2%	-19.4	-2.5%	13.1µM*
O=C(O)CSc1cc(NS(=O)(=O)c2ccc(Br)cc2)c2ccccc2c1O	-3.7%	7.08µM*	-31.6	5.62µM*	x
Cc1cccc(OC(C)C(=O)Nc2ccc(S(=O)(=O)N3CCCC3)cc2)c1 (centres undefined)	10.4µM*	x	u	0.0%	u
COc1ccc(C(=O)C2CCCN(C(=O)c3csc(SC)n3)C2)cc1F (centres undefined)	x	x	-2.4	x	x
Cc1sc2nc(C(C)Nc3ccccc3N3CCOCC3)[nH]c(=O)c2c1C (centres undefined)	6.57µM*	-8.9%	24.9	12.0%	9.28µM*
C[n+]1c2n(c3ccccc31)N=C(c1ccc(-c3ccccc3)cc1)CS2	u	-3.5%	-98.7*	14.2%	u
CC1=C(C(=O)Nc2cccc(F)c2)C(c2ccsc2)C2=C(CC(C)(C)CC2=O)N1 (centres undefined)	u	1.6%	u	u	u
O=C(c1cc(-c2ccncc2)nc2ccccc12)N1CCN(c2ccc(N3CCOCC3)nn2)CC1	u	-1.2%	99.4	-25.9%	11.7µM*
CCOc1ccccc1C(=O)Nc1cnn(Cc2ccc(F)cc2)c1	-27.9%	-7.9%	-63.4*	1.8%	9.0%
O=C(NCCNC(=O)c1cc(OCC(F)(F)F)ccc1OCC(F)(F)F)Nc1cccc(C(F)(F)F)c1	-62.3%	0.5%	37.3	21.3%	44.9%
SMILES	Pf growth 96h	Giardia FBPA inh	HCMV antiviral	Sm TGR inh	Pf growth 48h
CCC(C)c1ccc(NC(=S)NC2CCN(Cc3ccccc3)CC2)cc1 (centres undefined)	u	3.9%	-98.3*	3.3%	u
O=C(Nc1ccc2c(c1)OCO2)c1ccccc1	3.4%	1.9%	7.4	1.6%	94.6%
Cc1cc(=O)oc2cc(OCC(=O)N3CCN(C(=O)C4COc5ccccc5O4)CC3)ccc12 (centres undefined)	13.1µM*	x	u	-12.1%	u
COc1ccc(CN2CCNC(=O)C2CC(=O)NCCCn2cccn2)cc1C (centres undefined)	-8.6%	x	-1.6	-12.3%	3.1%
Cc1cn2c(=O)cc(COC(=O)C(C)Oc3ccccc3)nc2s1 (centres undefined)	x	x	12.1	2.3%	x
CCN(CC)S(=O)(=O)c1ccc(N2CCOCC2)c(NC(=O)Cc2cccc3ccccc23)c1	3.7µM*	-8.0%	-7.4	1.1%	13.1µM*
